About 19,000 (20%) of roughly 96,000 compounds were called active.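 How the source made its calls: active means blocking of liver enzyme CYP2C9 beyond about 50% at 5 µM (limit read from the data); inactive means the rest.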 Not all results are given here.
Molecular target: Cytochrome P450 2C9 (Homo sapiens) (UniProt P11712)
Assay: blockers of cytochrome P450 2C9 activity – biochemical, luminescence, ADME assay, primary screen (AID 777)
Settings: CYP2C9 Supersomes, luciferin-H conversion, at 5 µM, hits give high values

Chain of Cytochrome P450 2C9 (Homo sapiens) (P11712 whole entry, looked up): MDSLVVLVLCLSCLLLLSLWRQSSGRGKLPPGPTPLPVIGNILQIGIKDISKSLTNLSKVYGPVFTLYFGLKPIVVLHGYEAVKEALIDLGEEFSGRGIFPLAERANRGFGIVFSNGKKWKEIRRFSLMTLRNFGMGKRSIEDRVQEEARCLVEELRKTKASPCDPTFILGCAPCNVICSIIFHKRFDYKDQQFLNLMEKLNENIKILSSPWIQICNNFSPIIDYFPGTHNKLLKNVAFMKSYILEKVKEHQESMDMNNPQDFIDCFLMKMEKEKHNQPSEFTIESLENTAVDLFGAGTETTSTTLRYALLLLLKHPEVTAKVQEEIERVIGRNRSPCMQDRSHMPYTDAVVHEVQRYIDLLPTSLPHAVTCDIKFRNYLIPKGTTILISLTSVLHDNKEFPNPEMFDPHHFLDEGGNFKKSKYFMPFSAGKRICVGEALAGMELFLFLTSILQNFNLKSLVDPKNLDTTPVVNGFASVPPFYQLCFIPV

inhibition, inactive:
O=C(c1cc(-c2ccccc2O)on1)N1CCCC1 -51.3%
Cc1ccc(S(=O)(=O)Nc2nc(C)cc(-n3nc(C)cc3C)n2)cc1 29.1%
CCCSC(=S)NC1CCS(=O)(=O)C1 (stereo unspecified) 19.1%
Cc1ccc(C2=CSC3=NS(=O)(=O)CCN23)cc1C -9.4%
COc1cc(OC)cc(C(=O)Nc2ncc3c(n2)CC(C)(C)CC3=O)c1 -12.1%
CCCN1C(=O)C(NC(C)=O)c2cc(OC)ccc21 (stereo unspecified) -5.4%
CCCCCCCCOC1OC(CO)C(O)C(O)C1NC(C)=O (stereo unspecified) -2.6%
CCOC(=O)C1Sc2[nH]c(=O)sc2C(c2ccc(Cl)cc2)C1C(=O)OCC (stereo unspecified) 5.6%
N#CCCN1CCN(S(=O)(=O)c2ccc(S(=O)(=O)NC3CC3)cc2)CC1 9.6%
CC(=O)c1cc2c(cc1N)OCO2 3.4%
O=C(Nc1ccc(N2CCN(C(=O)c3ccccc3)CC2)c(Cl)c1)c1cccnc1 31.6%
Cn1c(CCN2CCCCCC2)nc2cc(NC(=O)Nc3ccccc3)ccc21 -0.2%
O=C(CN1CCN(S(=O)(=O)c2ccc(F)cc2)CC1)Nc1ccccc1F 40.4%
c1ccc(CCn2nnnc2CN2CCN(C3CCCC3)CC2)cc1 -1.3%
COc1ccc(Cc2nnc(NC(=O)Cc3cccs3)s2)cc1 24.4%
Cc1ccc(OCC(=O)Nn2cnc3ccccc32)cc1 6.6%
CCOc1ccc(S(=O)(=O)N(CC(=O)O)c2ccccc2)cc1 17.7%
O=C(Nc1nnc(CCOCCOCCc2nnc(NC(=O)c3ccco3)s2)s1)c1ccco1 19.4%
CCOC(=O)C(Sc1ncc(C#N)c(N)n1)C(C)C (stereo unspecified) 25.3%
O=C(CSc1nnc(-c2c[nH]c3ccccc23)o1)c1ccccc1 18.1%
Cc1ccc(NC(=S)NCCN2CCOCC2)cc1 -12.4%
CCOC(=O)CSc1nnc(CNc2ccc(F)cc2)o1 14.8%
Cc1nc(NC(=O)CCC(=O)O)sc1C(=O)N(C)C 24.5%
Cc1ccc(NC2=NC(c3ccccc3)n3c(nc(C)cc3=O)N2)cc1 (stereo unspecified) 35.5%
Fc1c(F)c(C(F)(F)F)c(F)c(F)c1N1CCN(c2ccc3nnc(C(F)(F)F)n3n2)CC1 5.9%
O=C(COc1ccccc1F)NC1CC1 -15.2%
Cn1c(=O)[nH]c(=O)c2c1nc(CN(Cc1ccccc1)Cc1ccccc1)n2CCN1CCOCC1 7.6%
C=CCCC(=O)Nc1nc(C)c(-c2csc(Nc3ccc(Cl)cc3)n2)s1 38.2%
COCCOC(=O)c1sc(=S)n(CCOC)c1N 1%
Cc1ccc(-n2c(=O)c(C#N)cc3c(=O)n4ccccc4nc32)cc1C -2.8%
O=C(Nc1ccccc1N1CCCCC1)c1cccc(F)c1 1.2%
COC(=O)c1ccc(NC(=O)C(C)N2C(=O)c3ccccc3C2=O)cc1 (stereo unspecified) 26.7%
CSc1ccccc1C(=O)Nc1cccc(C(C)=O)c1 27.8%
CC1(C)CC(=O)C(C=NCc2cccnc2)=C(O)C1 -14.4%
CCCS(=O)(=O)N1CCC(C(=O)NCCc2ccc(OC)c(OC)c2)CC1 -5.4%
CCCS(=O)(=O)N1CCC(C(=O)NCCCN(C)Cc2ccccc2)CC1 20.7%
O=C1C(=O)N(c2ccccc2)c2ccccc21 4.1%
CCOC(=O)Cn1c(=O)oc2cc(S(=O)(=O)NCC3CCCO3)ccc21 (stereo unspecified) 11.7%
CC(C)(C)NC(=O)C(c1ccco1)N(Cc1ccc2c(c1)OCO2)C(=O)Cn1nnc2ccccc21 (stereo unspecified) 16.8%
CCCNC(=O)N1CCN(C(=O)NCCC)CC1 2.7%
Cc1ccc(C(=O)Nc2nnc(-c3cccs3)s2)cc1C 2%
CCOCCCNC(=O)C(NC(=O)c1ccc(=O)[nH]c1)c1ccc(C)cc1 (stereo unspecified) 16.2%
COc1cc(C(=O)NC(=S)NCc2ccco2)cc(OC)c1OC 18.9%
CCc1nnc(NC(=O)c2nc3nccc(C)n3n2)s1 1.9%
Cc1ccc(SCC2=NNC(=O)C2)cc1 -7.3%
CCOC(=O)c1sc(=S)n2c1[nH]c(=O)c1ccc(C(=O)OC)cc12 42.1%
CC(Oc1ccc(Cl)cc1)C(=O)OCC(=O)Nc1ncc(Cl)cc1Cl (stereo unspecified) -20.7%
CC(C)C(c1nnnn1Cc1ccccc1)N1CCC(C(N)=O)CC1 (stereo unspecified) 10.7%
CC(=O)N(CN1C(=O)C2CC=CCC2C1=O)c1cccc(Cl)c1 (stereo unspecified) 12.2%
CCOC(=O)c1nnn(-c2nonc2OC)c1-c1ccccc1 26.7%
CCOc1ccc2nc(SC(CC)C(=O)Nc3cc(C)on3)sc2c1 (stereo unspecified) -4.1%
CCOC(=O)N1CCN(C(c2cccnc2)c2ccc3cccnc3c2O)CC1 (stereo unspecified) 32.6%
CCOC(=O)C1CCN(C(=O)Cn2cc(C#N)c3ccccc32)CC1 -6.6%
O=C(CN1CCOCC1)Nc1c(-c2ccccc2)c2cc(Br)ccc2[nH]c1=O -15.8%
Cc1ccc(-n2ncc3c2ncn2nc(-c4ccco4)nc32)c(C)c1 0.2%
O=C(CCn1c(=S)[nH]c2ccccc2c1=O)NCCCN1CCCC1=O -4.6%
COc1cc(/C=N\NC(=O)CNC(=O)c2cccc([N+](=O)[O-])c2)ccc1O -11.8%
Cc1nc2ccc(S(=O)(=O)NCC(=O)O)cc2s1 -5.2%
CCCOP(=O)(c1ccc(N(C)C)cc1)C(O)c1cc(OC)c(OC)c(OC)c1 (stereo unspecified) -3.1%
O=C1c2ccccc2C(=O)c2c1cccc2N1CCN(CCO)CC1 32.5%
COc1ccc(CCN=C2SCC(=O)N2C)cc1OC 15.5%
COc1nc(OC)nc(N(C)CCO)n1 3%
O=C(Oc1ccc([N+](=O)[O-])cc1)c1ccc2ccccc2n1 -28.9%
Cc1cccc(-n2c(N)c(C(=O)N3CCN(C)CC3)sc2=S)c1 19.9%
CCC(C(=O)Nc1ncccn1)(C(F)(F)F)C(F)(F)F -8.6%
Cc1ccc(C(=O)C[n+]2cc(-c3ccccc3)n3c2CCCCC3)cc1 -11.7%
CNC(=O)CN1C(=O)c2ccccc2S1(=O)=O -5.9%
Cc1c(NC(=O)c2cc(-c3ccc(Cl)s3)nc3ccccc23)c(=O)n(-c2ccccc2)n1C 29.3%
COC(=O)c1ccc(NC(=O)CSc2nnc(Cc3cccn3C)n2-c2ccc(F)cc2)cc1 19.2%
CCOC(=O)C(=O)Nc1nc(-c2ccccc2)c(CC)s1 2.4%
CCCCOc1ccc(-c2ncc(C(=O)OCC)c(N)n2)cc1 -19.4%
CN(C)/C=C/c1c(C#N)c(=O)ncn1Cc1ccccc1 3.3%
CCOc1cc2[nH]c(=S)n(CCN3CCCCC3C)c(=O)c2cc1OCC (stereo unspecified) 17.7%
O=C(Nc1ccc2c(c1)OCCO2)c1ccncc1 46.2%
O=C(c1ccc(F)cc1)c1c[nH]c(C(=O)NCc2cccnc2)c1 45.9%
CC1(C)CC(=O)C=C(NCCN2CCNCC2)C1 -8.1%

inhibition, active:
Cc1c(C(=O)N2CCOCC2)[nH]c2ccc(OCc3ccccc3)cc12 72.7%
Cc1cc(NC(=O)CCC(=O)N(c2ccccc2)C(C(=O)NC2CCCC2)c2ccncc2)no1 (stereo unspecified) 55.9%
COc1ccc(COC(=O)c2n[nH]c3ccccc23)cc1F 54.1%
COc1ccc(O)c(C(=O)c2cnc3onc(C(C)C)c3c2)c1 96.6%
Cn1c(SCC(=O)Nc2cccc(NC(=O)c3cccs3)c2)nnc1-c1ccncc1 89.8%
O=C1c2ccccc2S(=O)(=O)N1CC(O)Cn1c2ccccc2c2ccccc21 (stereo unspecified) 94.4%
Cc1noc(C)c1CSc1nc2cc(S(=O)(=O)N3CCOCC3)ccc2o1 54%
Cc1cccn2c(=O)c(/C=C(\C#N)S(=O)(=O)c3ccc(Cl)cc3)c(N3CCC(C(N)=O)CC3)nc12 96.9%
Cc1ccc(S(=O)(=O)Nc2ccccc2CNc2c(C)n(C)n(-c3ccccc3)c2=O)cc1 83.9%
Cc1noc(C)c1S(=O)(=O)N(CC(=O)Nc1ccc2c(c1)OCCO2)c1ccc(C(C)C)cc1 72.5%
CC(C)(C)c1cc(=O)n2c(nc3ccccc32)[nH]1 52%
COc1ccc([N+](=O)[O-])cc1N(CC(O)Cn1nnc2ccccc21)S(=O)(=O)c1ccc(C)cc1 (stereo unspecified) 63.8%
Cc1occc1C(=O)Nc1cccc(Cn2cccn2)c1 51.4%
O=C(CN(c1ccc2c(c1)OCCO2)S(=O)(=O)c1ccccc1)Nc1ccc2c(c1)OCO2 92.2%
CCCCCCc1cc2cc(-c3nnc(-c4ccccc4)o3)c(=O)oc2cc1O 90.8%
COc1ccc(-c2noc(CSc3ccc(C)cc3)n2)cc1 52.3%
CCOc1cccc(-n2nnnc2-c2ccc(OC)cc2)c1 91.4%
CC(c1nnc(SCC(=O)Nc2sccc2C#N)n1-c1ccc(Cl)cc1)N(C)C (stereo unspecified) 50.8%
Cc1ccc(-c2noc(CC(c3ccccc3)c3ccccc3)n2)cc1 55.2%
C[C@H](NC(=O)OC(C)(C)C)c1nnc(SCC(=O)Nc2ccc(Br)cc2)o1 50.7%
